{"source": "PubChem BioAssay AID1851", "about": "(National Center for Advancing Translational Sciences (NCATS), 2009)", "note": "“And” between values parts separate entries of the source, which are not always exact repeats. Equal values may be shown once. In all, about 16,000 compounds went through this assay and about 2,600 (16%) were called active. About 20% were inconclusive and are not listed. Only a sample is shown. A number with no mark means an inactive call. Calls follow the shape of the dose curve; as a rule, active = well fitted curve in the direction sought with a large enough effect; inconclusive = small, poorly fitted or top-dose-only effect, or effect the other way; inactive = no such curve, though single readings can be large or run the other way. Square brackets hold non-standard residues; d marks the D form. Peptide text beside a SMILES is read from it. * marks the point of attachment. ξ: configuration not given here. Cbz = O=C(OCc1ccccc1)*; OBn = c1ccc(CO*)cc1; ξP = O=C(O)C1CCCN1", "data": [{"target": "Cytochrome P450 2D6 (Homo sapiens) (UniProt P10635)", "sequence (P10635 whole entry, looked up)": "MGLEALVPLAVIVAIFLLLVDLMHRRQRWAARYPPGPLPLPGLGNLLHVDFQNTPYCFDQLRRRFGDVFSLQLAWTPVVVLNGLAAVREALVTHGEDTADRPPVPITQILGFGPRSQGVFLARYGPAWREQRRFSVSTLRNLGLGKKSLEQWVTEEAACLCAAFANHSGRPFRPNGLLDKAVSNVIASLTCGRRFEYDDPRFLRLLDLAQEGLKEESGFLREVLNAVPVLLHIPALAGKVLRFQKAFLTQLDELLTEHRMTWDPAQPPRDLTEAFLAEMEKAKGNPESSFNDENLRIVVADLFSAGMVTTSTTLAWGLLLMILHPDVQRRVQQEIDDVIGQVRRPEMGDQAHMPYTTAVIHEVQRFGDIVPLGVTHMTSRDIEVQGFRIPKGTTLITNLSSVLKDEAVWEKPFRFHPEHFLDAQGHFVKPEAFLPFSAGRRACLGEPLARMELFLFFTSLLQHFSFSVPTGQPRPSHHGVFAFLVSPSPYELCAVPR", "assay": "Cytochrome panel assay with activity outcomes; as to activity, negative = inhibition: % is scaled to controls: 0 for no effect and ±100 for the full control effect", "details": "recombinant CYP, pro-luciferin dealkylation, luminescence, p450-cyp2d6; series mostly up to 57.1 µM", "values": [{"smiles": "C=C(C)[C@H]1CC=C(C)/C(=N/NC(=O)CNc2ccccc2OC)C1", "AC50": "inactive"}, {"smiles": "Cc1ccc(C(=O)O)cc1N1C(=O)c2cccc3cc(Br)cc(c23)C1=O", "AC50": "inactive"}, {"smiles": "O=C(N/N=C/C1CCCCC1)c1ccccn1", "AC50": "inactive"}, {"smiles": "COC(=O)c1c(-c2cc(OC)c(OC)c(OC)c2)c2ccnc(OCc3ncccn3)c2c(=O)n1Cc1ccnc(C)c1", "AC50": "inactive"}, {"smiles": "Cc1ccc(C)c(-c2cc(C(=O)Nc3sc(C)c(C)c3C(N)=O)c3ccccc3n2)c1", "AC50": "inactive"}, {"smiles": "Cc1noc(NS(=O)(=O)c2ccc(N)cc2)c1C", "AC50": "inactive"}, {"smiles": "CCOC(=O)CC(=O)CSc1nc(-c2cccnc2)cc(C)c1C#N", "AC50": "inactive"}, {"smiles": "O=C(/C(=C/c1ccc(Cl)cc1)c1nc2ccccc2[nH]1)c1ccccc1", "AC50": "inactive"}, {"smiles": "O=C(OCCN1CCCCC1)c1c[nH]c2ccccc12", "AC50": "inactive"}, {"smiles": "COC(=O)c1cc(-c2ccccc2)sc1NC(=O)CN1C(=O)c2ccccc2C1=O", "AC50": "inactive"}, {"smiles": "COc1ccc(S(=O)(=O)N2CCC[C@H]2C(=O)NC2=NCCS2)cc1", "AC50": "inactive"}, {"smiles": "C=CCN=C1CC(C)(C)CC(=O)/C1=C(\\O)c1ccccc1", "AC50": "inactive"}, {"smiles": "Cc1cnc(CNc2ccnc(-c3cccc(NS(C)(=O)=O)c3)n2)cn1", "AC50": "inactive"}, {"smiles": "CC(=O)OC[C@H]1O[C@@H](O/N=C\\[C@@H](C)[C@H](OCc2ccccc2)C(C)C)[C@H](OC(C)=O)[C@@H](OC(C)=O)[C@H]1OC(C)=O", "AC50": "3.98 µM (active)"}, {"smiles": "Cc1cc(NC(=O)CSc2nnc(-c3ccccc3)n2Cc2ccco2)no1", "AC50": "inactive"}, {"smiles": "CC(=O)NN1C(=O)/C(=C\\c2ccc(C)cc2)SC1=S", "AC50": "inactive"}, {"smiles": "CC(=O)OC[C@H]1O[C@@H](O/N=C(\\C)CCC(=O)OC[C@@H]2O[C@H](C#Cc3ccccc3)C=C[C@@H]2Oc2ccc(C)cc2)[C@H](OC(C)=O)[C@@H](OC(C)=O)[C@H]1OC(C)=O", "AC50": "3.98 µM (active)"}, {"smiles": "CCSC(N)=Nc1ccc(C(F)(F)F)cc1", "AC50": "inactive"}, {"smiles": "Cn1c(=O)cc(SCC(=O)NCCN2CCN(c3ccccc3F)CC2)c2cc(Cl)ccc21", "AC50": "14.1 µM (active)"}, {"smiles": "Cc1nn(-c2ccc(F)cc2)c(C)c1NS(=O)(=O)c1ccc2ccccc2c1", "AC50": "11.2 µM (active)"}, {"smiles": "CN1CCN(c2ncc3nc(-c4ccc(F)cc4)c(=O)n(C4CC4)c3n2)CC1", "AC50": "inactive"}, {"smiles": "COc1cccc(Nc2ncc(C(=O)O)c3ccccc23)c1", "AC50": "inactive"}, {"smiles": "Cc1ccc(C2(C)NC(=O)N(CC(=O)Nc3cc(C)on3)C2=O)cc1", "note": "(centres undefined)", "AC50": "inactive"}, {"smiles": "NC(=O)C1(NC(=O)[C@@H]2CC3(CC(c4cccc(NC(=O)c5cc([N+](=O)[O-])cc([N+](=O)[O-])c5)c4)=NO3)CN2C(=O)c2ccccc2)CC1", "note": "(some centres undefined)", "AC50": "15.8 µM (active)"}, {"smiles": "c1ccc(SC(Sc2ccccc2)c2ccc3c(c2)OCO3)cc1", "AC50": "3.16 µM (active)"}, {"smiles": "Cc1nnc(SCC(=O)Nc2nccs2)[nH]c1=O", "AC50": "inactive"}, {"smiles": "Nc1cc(N)nc(SCC(=O)NNC(=O)c2ccc(Cl)cc2)n1", "AC50": "inactive"}, {"smiles": "COC(=O)Cn1nc(-c2ccccc2)n(-c2ccccc2)c1=S", "AC50": "inactive"}, {"smiles": "COc1cccc(Cn2c(=O)c(-c3cccc(C#N)c3)nc3cnc(Nc4ccccc4)nc32)c1", "AC50": "inactive"}, {"smiles": "c1ccc(-n2ncc3c(NCCCN4CCOCC4)ncnc32)cc1", "AC50": "inactive"}, {"smiles": "Clc1ccccc1-c1ccc2ncnc(NCc3cccnc3)c2c1", "AC50": "6.31 µM (active)"}, {"smiles": "O=c1c(-c2ccc(F)c(F)c2)nc2cncnc2n1C1CC1", "AC50": "inactive"}, {"smiles": "COc1ccccc1CNc1cc(-c2cccnc2)ncn1", "AC50": "5.01 µM (active)"}, {"smiles": "COC(=O)c1ccccc1NC(=O)c1ccc(COc2ccc(C)c(C)c2)o1", "AC50": "inactive"}, {"smiles": "CCn1c(SCC(=O)NC(=O)NCc2ccco2)nnc1-c1cccs1", "AC50": "inactive"}, {"smiles": "COc1ccccc1NC(=O)CSc1nc2ccccc2cc1Cc1ccccc1", "AC50": "inactive"}, {"smiles": "Cc1ccc(/C=C2\\SC(=S)N(CCCC(=O)Nc3ccccn3)C2=O)cc1", "AC50": "inactive"}, {"smiles": "N#CCCn1c(=O)c(-c2ccc(F)cc2)nc2cnc(OCc3ccccc3)nc21", "AC50": "inactive"}, {"smiles": "COCCn1nc2cc(C(=O)NCC34CC5CC(CC(C5)C3)C4)ccc2c1OC", "AC50": "inactive"}, {"smiles": "OC[C@H](S)CS", "activity, negative = inhibition": "19.8% [at 11.4 µM]"}, {"smiles": "N#Cc1cccc(-c2nc3cnc(N4CCNCC4)nc3n(C3CC3)c2=O)c1", "AC50": "inactive"}, {"smiles": "O=C(NCCO)c1cc2c(s1)CCC2", "AC50": "inactive"}, {"smiles": "Cn1c(N)nc2c(nc(OCc3ccccc3)n2[C@@H]2O[C@H](CO)[C@@H](O)[C@@H]2O)c1=O", "activity, negative = inhibition": "9.24% [at 11.4 µM]"}, {"smiles": "CSc1ccccc1NC(=O)CSCc1ccc(C)cc1", "AC50": "14.1 µM (active)"}, {"smiles": "CC(C)(C)c1nc(SCC(=O)Nc2ccc(N3CCOCC3)cc2)c2ccccc2n1", "AC50": "inactive"}, {"smiles": "C[C@@H]1O[C@@H](n2cc(F)c(=O)[nH]c2=O)[C@H](O)[C@@H]1O", "AC50": "inactive"}, {"smiles": "CN(C)Cc1ccc(C(C)(C)C)cc1-c1cc(C(C)(C)C)ccc1CN(C)C", "activity, negative = inhibition": "-2% [at 11.4 µM]"}, {"smiles": "COCCn1c(=O)c(-c2cccc(C#N)c2)nc2cnc(Oc3ccccc3)nc21", "AC50": "inactive"}, {"smiles": "O=C(c1c[nH]c(=O)n(-c2ccccc2)c1=O)N1CCc2ccccc21", "AC50": "inactive"}, {"smiles": "Cc1ccc(C(=O)C(OC(=O)CCC(=O)Nc2cccc(C)c2)c2ccccc2)cc1", "note": "(centres undefined)", "AC50": "28.2 µM (active)"}, {"smiles": "CNc1cc(N2CCCCCC2)ccc1[N+](=O)[O-]", "AC50": "inactive"}, {"smiles": "O=C(CNC(=O)OCc1ccccc1)NCC(=O)N1CCCC1C(=O)OCc1ccccc1", "note": "(stereo not drawn) (Cbz-Gly-Gly-[ξP]-OBn)", "AC50": "inactive"}, {"smiles": "Cc1cc(=O)c2ccccc2[nH]1", "AC50": "inactive"}, {"smiles": "CNc1ncncc1-c1ccc(C(=O)N(C)C)cc1", "AC50": "inactive"}, {"smiles": "COc1ccc(S(=O)(=O)N2CCCCCC2)cc1N(C)S(=O)(=O)c1ccc(Cl)cc1", "AC50": "inactive"}, {"smiles": "O=C(NCCNC[C@@H](O)COc1ccc(O)cc1)N1CCOCC1", "AC50": "inactive"}, {"smiles": "C#CCN(C)Cc1ccccc1", "AC50": "inactive"}, {"smiles": "Cc1nn(C(C)C(=O)Nc2sc3c(c2C#N)CCCC3)c(C)c1[N+](=O)[O-]", "note": "(centres undefined)", "AC50": "inactive"}, {"smiles": "Cc1cnc(CNc2nc(-c3cccnc3)nc3ccccc23)cn1", "AC50": "inactive"}, {"smiles": "COc1ccccc1C(=O)O/N=C1/CCCc2c1ccc(OC)c2[N+](=O)[O-]", "AC50": "inactive"}, {"smiles": "CNc1nc(Cl)nc(NC(C)(C)C)n1", "AC50": "inactive"}, {"smiles": "CN1CCN(c2ncc3nc(CCc4ccccc4)c(=O)n(Cc4ccc(F)cc4)c3n2)CC1", "AC50": "inactive"}, {"smiles": "COc1cccc(-c2cncnc2N(C)Cc2ccco2)c1", "AC50": "12.6 µM (active)"}, {"smiles": "Nc1c(S(=O)(=O)O)cc(Nc2cccc(S(N)(=O)=O)c2)c2c1C(=O)c1ccccc1C2=O", "activity, negative = inhibition": "-9.77% [at 11.4 µM]"}, {"smiles": "COC(=O)C(C(=O)OC)C(C[N+](=O)[O-])c1ccc(OC)c(OC)c1", "note": "(centres undefined)", "AC50": "inactive"}, {"smiles": "O=C(O)[C@H](CCc1ccccc1)N1C(=O)c2ccccc2C1=O", "activity, negative = inhibition": "15.2% [at 11.4 µM]"}, {"smiles": "CCN1C(=O)[C@H]2[C@H]3[C@H](O)[C@H](O)C/C(=N/O[C@@H](C)c4cn([C@H](CO)Cc5ccccc5)nn4)[C@@H]3CC[C@@H]2C1=O", "activity, negative = inhibition": "6.53% [at 11.4 µM] and -9.99% [at 11.4 µM]"}, {"smiles": "Nc1nonc1-c1noc(CCCN2C(=O)c3ccccc3C2=O)n1", "AC50": "inactive"}, {"smiles": "CN(Cc1ccco1)c1ncnc2ccc(-c3cccc(NS(C)(=O)=O)c3)cc12", "AC50": "20 µM (active)"}]}]}
